Growth data for twelve compounds are collected here from PubChem BioAssay (NCI).

This is part of a sample that, as a whole, favours compounds with a hit. Of some 83,000 tested, about 20% had one in any assay.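 Cell lines were cultured in 96-well plates, exposed to a single compound concentration, and assessed for percent growth 48 hours later.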 Unmarked numbers belong to inactive results. Activity calls are given as the source filed them. How the source made its calls: active means growth percent below 10; inactive means the rest.

Test systems include NCI-H23 lung; NCI-H226 lung; NCI-H322M lung; HOP-62 NSCLC; NCI-H460 lung; HOP-92 NSCLC; NCI-H522 lung; A549/ATCC NSCLC; 786-0 renal; COLO 205 colon.
Holding throughout (test): NCI-60 one-dose screen, 48 h (100 = growth as untreated, 0 = no growth, -100 = all killed)
Holding throughout (conditions): 10 µM unless noted

Take `C=C(C)[C@@H]1CC[C@]2(C(=O)NCCNCCNCCN)CC[C@]3(C)[C@H](CC[C@@H]4[C@@]5(C)CC[C@H](O)C(C)(C)[C@@H]5CC[C@]43C)[C@@H]12`: the growth was -51.7% [100 µM] (active) in the experiment with NCI-H23 lung; -23.6% [100 µM] (active) in the experiment on NCI-H226 lung; -83.8% [100 µM] (active) in the experiment on NCI-H322M lung; -69.1% [100 µM] (active) with HOP-62 NSCLC; -100% [100 µM] (active) in the experiment on NCI-H460 lung; -65.4% [100 µM] (active) in the experiment with HOP-92 NSCLC. In addition, the growth in the experiment on NCI-H522 lung was -57.8% [100 µM] (active); in the experiment on A549/ATCC NSCLC, -64.6% [100 µM] (active); with 786-0 renal, -83.5% [100 µM] (active); with COLO 205 colon, -19.5% [100 µM] (active).
Regarding `CCCCC1COc2cccc3c2N1C=C/C3=C\C(=O)n1ccc2ccccc21` (stereo not given), the growth in the experiment on NCI-H23 lung was 76.5%; with NCI-H226 lung, 84%; with NCI-H322M lung, 96.4%; in the experiment on HOP-62 NSCLC, 79.2%; in the experiment with NCI-H460 lung, 88.2%; in the experiment with HOP-92 NSCLC, 63.3%. Besides, the growth was 56% in the experiment with NCI-H522 lung, 78.7% with A549/ATCC NSCLC, 90.1% in the experiment with 786-0 renal and 91% with COLO 205 colon.
On to `CCCN1CC(c2ccc(OC)c(OC)c2)=C(c2cn(C(=O)OCC)c3ccccc23)C1=O`, for which the growth is 65.8% in the experiment with NCI-H23 lung; 76.8% with NCI-H226 lung; 90.6% in the experiment with NCI-H322M lung; 45.9% in the experiment on HOP-62 NSCLC; 37.1% with NCI-H460 lung; 26.2% in the experiment on HOP-92 NSCLC. Besides, the growth was 24% with NCI-H522 lung, 46.3% with A549/ATCC NSCLC, 54.6% with 786-0 renal and 41.7% with COLO 205 colon.
Turning to `COc1ccc2[nH]c(C(=O)N3CCN(C(=O)OCc4ccc5c(Br)cc(Br)c(O)c5n4)CC3)cc2c1`, the growth with NCI-H23 lung was -78.2% (active); in the experiment with NCI-H226 lung, -84.3% (active); in the experiment with NCI-H322M lung, -87.1% (active); in the experiment on HOP-62 NSCLC it was -67% (active); in the experiment on NCI-H460 lung it was -60.3% (active); with HOP-92 NSCLC, -83.9% (active). Moreover, the growth is -78.4% (active) in the experiment on NCI-H522 lung, -79.5% (active) in the experiment on A549/ATCC NSCLC, -93% (active) in the experiment with 786-0 renal and -83.1% (active) in the experiment with COLO 205 colon.
In the case of `Cc1cccc([N+](=O)[O-])c1I`, the growth is 105% with NCI-H23 lung; 102% with NCI-H226 lung; 112% with NCI-H322M lung; 101% with HOP-62 NSCLC; 111% with NCI-H460 lung; 87.4% in the experiment with HOP-92 NSCLC. Moreover, the growth was 93.8% in the experiment on NCI-H522 lung, 102% with A549/ATCC NSCLC, 108% in the experiment with 786-0 renal and 110% in the experiment with COLO 205 colon.
With `CCCCCCCCCCCCCC[n+]1cccc(C(N)=O)c1`, the growth in the experiment on NCI-H23 lung is 13.9%; in the experiment with NCI-H226 lung, 13.8%; with NCI-H322M lung, 16.8%; in the experiment on HOP-62 NSCLC, 17.1%; in the experiment on NCI-H460 lung, 14.8%; in the experiment with HOP-92 NSCLC it was -26.8% (active). In addition, the growth was -35.3% (active) with NCI-H522 lung, 69.5% in the experiment on A549/ATCC NSCLC, -40% (active) in the experiment with 786-0 renal and -66.8% (active) in the experiment with COLO 205 colon.
Take `CCCCCCCCCCCCCCCCCCNC(=S)N/N=C/c1ccc(OC)c(OC)c1`: the growth with NCI-H23 lung is 93.9%; in the experiment with NCI-H226 lung, 99.2%; in the experiment with NCI-H322M lung, 98.7%; in the experiment on HOP-62 NSCLC, 98.6%; in the experiment on NCI-H460 lung it was 103%; in the experiment with HOP-92 NSCLC, 69.4%. Besides, the growth was 94.6% in the experiment on NCI-H522 lung, 98.3% in the experiment with A549/ATCC NSCLC, 102% with 786-0 renal and 104% in the experiment on COLO 205 colon.
On to `Cc1ccc(S(=O)(=O)NCCCNc2nccc(-c3c(-c4cccc(F)c4)nc4occn34)n2)cc1`, for which the growth with NCI-H23 lung is 102%; with NCI-H226 lung, 67.6%; in the experiment on NCI-H322M lung, 77.9%; with HOP-62 NSCLC, 88.5%; in the experiment with NCI-H460 lung it was 75.7%; in the experiment with HOP-92 NSCLC it was 82.5%. Moreover, the growth with NCI-H522 lung is 71.6%; in the experiment on A549/ATCC NSCLC, 53.2%; in the experiment with 786-0 renal, 73.3%; in the experiment with COLO 205 colon it was 66%.
As for `NC(=O)CC1C=CCC1` (stereo not given), the growth was 94.5% in the experiment on NCI-H23 lung; 99.4% with NCI-H226 lung; 108% with NCI-H322M lung; 103% in the experiment on HOP-62 NSCLC; 101% in the experiment on NCI-H460 lung; 106% in the experiment on HOP-92 NSCLC. In addition, the growth is 97.9% in the experiment with NCI-H522 lung, 80.1% in the experiment on A549/ATCC NSCLC, 96.5% in the experiment with 786-0 renal and 114% in the experiment on COLO 205 colon.
On to `CN(Cc1cccc(C(F)(F)F)c1)C(=O)[C@@H](CC(=O)N1CCC(N2CCCCC2)CC1)N1C(=O)[C@@H](N2C(=O)OC[C@@H]2c2ccccc2)[C@H]1/C=C/c1ccccc1`, for which the growth is 93.9% in the experiment on NCI-H23 lung; 85.1% in the experiment on NCI-H226 lung; 93.5% in the experiment on NCI-H322M lung; 81.2% in the experiment with HOP-62 NSCLC; 89% in the experiment with NCI-H460 lung; 58.7% in the experiment on HOP-92 NSCLC. The growth in the experiment with NCI-H522 lung was 96.1%; with A549/ATCC NSCLC it was 80.6%; in the experiment on 786-0 renal it was 75.4%; in the experiment on COLO 205 colon, 72.2%.
Turning to `CSc1cccc([N+](=O)[O-])c1`, the growth in the experiment with NCI-H23 lung is 109%; in the experiment on NCI-H226 lung, 104%; with NCI-H322M lung, 102%; in the experiment with HOP-62 NSCLC it was 105%; in the experiment with NCI-H460 lung, 114%; in the experiment with HOP-92 NSCLC, 106%. In addition, the growth with NCI-H522 lung is 84%; in the experiment with A549/ATCC NSCLC, 101%; in the experiment on 786-0 renal, 101%; with COLO 205 colon, 107%.
On to `Fc1ccc(NC(=S)c2ccccc2)cc1`, for which the growth in the experiment on NCI-H23 lung was 104%; with NCI-H226 lung, 99.1%; in the experiment on NCI-H322M lung it was 106%; in the experiment on HOP-62 NSCLC it was 113%; in the experiment with NCI-H460 lung it was 107%; in the experiment on HOP-92 NSCLC it was 86.5%. Besides, the growth was 96.3% with NCI-H522 lung, 98.8% in the experiment with A549/ATCC NSCLC, 99.5% in the experiment with 786-0 renal and 113% in the experiment on COLO 205 colon.
